This is part of a sample that, as a whole, favours compounds with a hit. Of some 83,000 tested, about 20% had one in any assay.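 Interpretation: 100, growth as untreated; towards 0, rising growth inhibition; 0, no net growth; 0 to -100, cell death. Compounds scoring below 10 were considered active.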 Unmarked numbers belong to inactive results. Activity calls are given as the source filed them.

Growth data for 8 compounds are collected here from PubChem BioAssay (NCI).

Common to all, as to assay: NCI-60 one-dose screen, 48 h (100 = growth as untreated, 0 = no growth, -100 = all killed)
Common to all, as to details: 10 µM unless noted

The test system of assay [1] is HCT-15 colon.
For assay [2], the system named is HT29 colon.
In assay [3] the test system is SNB-75 CNS.
The test system of assay [4] is SNB-19 CNS.
In assay [5] the test system is U251 CNS.
Assay [6] deals with PC-3 prostate.
In assay [7] the test system is SK-MEL-5 melanoma.
For assay [8], the system named is UACC-62 melanoma.
In assay [9] the test system is LOX IMVI melanoma.
For assay [10], the system named is SK-MEL-28 melanoma.
For assay [11], the system named is SK-MEL-2 melanoma.
The subject of assay [12] is EKVX NSCLC.
For assay [13], the system named is SN12C renal.
Assay [14] has as its system UO-31 renal.
Assay [15] concerns TK-10 renal.
For assay [16], the system named is ACHN renal.
For assay [17], the system named is CAKI-1 renal.
Assay [18] has as its system A498 renal.
The subject of assay [19] is CCRF-CEM leukemia.
In assay [20] the test system is MOLT-4 leukemia.

As to `COc1ccc(C(=O)c2nc3ccccc3n2CC(=O)c2ccc(Cl)cc2)cc1`, the growth in assay [1] is 17.4%; in [2], 16.1%; in assay [3], 1.37% (active); in assay [4], 48.2%; in assay [5] it was 22.7%; in [6], 34.9%. In addition, the growth in assay [7] was 20.5%; in assay [8], 13.2%; in assay [9], 39.2%; in assay [10] it was 45.5%; in assay [11], 63.5%; in assay [12], 86%. In addition, the growth is 45.5% in [13]; 45.6% in assay [14]; 51.7% in assay [15]; 48.6% in assay [16]; 23.7% in assay [17]; 72.5% in [18]. Further, the values for the growth in assay [19] and in assay [20] were 13.8% and 17.2%, respectively.
With `O=C(Cn1c[n+](CC(=O)c2ccc([N+](=O)[O-])cc2)c2ccccc21)Nc1cccc2cccnc12`, the growth in assay [1] is 101%; in assay [2], 40.4%; in assay [3], 29.8%; in assay [4], 37.5%; in assay [5] it was 63.7%; in [6] it was 38.9%. In addition, the growth in assay [7] is 95.8%; in assay [8], 69.1%; in assay [9], 86.3%; in assay [10], 78.7%; in assay [11], 41.4%; in [12], 73.6%. The growth was 30% in assay [13]; 66% in assay [14]; 114% in assay [15]; 93.8% in assay [16]; 84.1% in [17]; 94.7% in assay [18]. For the same compound, the growth in assay [19] was 89.4%; in assay [20], 92.8%.
With `C=C(C)[C@@H]1CC[C@]2(C(=O)N[C@@H](Cc3ccccc3)C(=O)OC)CC[C@]3(C)[C@H](CC[C@@H]4[C@@]5(C)CCC(=O)C(C)(C)[C@@H]5CC[C@]43C)[C@@H]12`, the growth was 94% in assay [1]; 70.1% in assay [2]; 87.1% in assay [3]; 104% in assay [4]; 85.2% in assay [5]; 52.3% in assay [6]. For the same compound, the growth in assay [7] was 95.2%; in assay [8] it was 56.9%; in [9] it was 73.9%; in assay [10] it was 97.9%; in assay [11], 75.8%; in [12], 85.4%. In addition, the growth was 95.3% in [13]; 75.7% in assay [14]; 90.9% in [15]; 90.5% in assay [16]; 45.5% in assay [17]; 84% in assay [18]. In addition, the growth in [19] was 84.7%; in assay [20], 64.6%.
As for `COc1cc(/C=C\c2cc(OC)c(OC)c(OC)c2)cc(N)c1OC`, the growth is 70% in [1]; 87% in assay [2]; 78.7% in assay [3]; 88.6% in [4]; 91.2% in [5]; 82.1% in [6]. For the same compound, the growth in [7] is 86.7%; in assay [8] it was 74.7%; in assay [9], 86.8%; in assay [10], 97.6%; in [11], 74.2%; in assay [12], 94.1%. Also, the growth was 93.4% in [13]; 69% in [14]; 95.9% in assay [15]; 105% in [16]; 56.4% in [17]; 76.5% in [18]. Moreover, the growth in assay [19] was 74%; in assay [20], 93.1%.
Consider `CCOC(=O)C1=C(CCl)NC(=O)NC1c1ccc2c(c1)OCO2` (stereo not drawn), for which the growth was 3.53% (active) in assay [1]; 6.92% (active) in [2]; 77.6% in [3]; 64.4% in [4]; 18.5% in [5]; 53.9% in assay [6]. The growth in assay [7] was 9.17% (active); in assay [8], 31.4%; in assay [9] it was 21%; in [10], 45.6%; in assay [11], 69.5%; in assay [12], 52.7%. For the same compound, the growth is 20.1% in assay [13]; 56.9% in assay [14]; 57.3% in assay [15]; 31% in [16]; 47% in [17]; 98% in assay [18]. The results for the growth in [19] and in [20] were 10.8% and 37.7%, respectively.
On to `N#Cc1c(-c2ccccc2)nc2c(c(-c3ccccc3)nn2-c2ccccc2)c1-c1ccc(O)cc1`, for which the growth in assay [1] is 34.8%; in assay [2], 84.7%; in assay [3], 33.2%; in assay [4] it was 39.3%; in assay [5], 24.3%; in assay [6], 4.85% (active). The growth was 59% in assay [7]; 61.5% in assay [8]; -48.3% (active) in assay [9]; 49.1% in assay [10]; 72.7% in assay [11]; 45.2% in assay [12]. The growth in assay [13] is 61.9%; in assay [14] it was 27.9%; in assay [15] it was 21.7%; in assay [16] it was 42.3%; in assay [17], 53.4%; in [18], -1.01% (active). Besides, in [19], the growth is 22.1%.
Turning to `O=C(CSc1nc2ccccc2[nH]1)NCc1ccccc1`, the growth in [1] was 105%; in [2], 99.4%; in assay [3], 74.5%; in [4], 97.8%; in assay [5], 106%; in assay [6] it was 98.8%. Besides, the growth in assay [7] was 102%; in assay [8] it was 95.2%; in assay [9] it was 98.3%; in assay [10], 102%; in assay [11], 120%; in assay [12], 101%. The growth is 95.8% in assay [13]; 83.6% in assay [14]; 4.87% (active) in [15]; 95.4% in assay [16]; 82.1% in [17]; 105% in assay [18]. The growth in [19] is 103%.
Consider `CN1[C@@H]2CC[C@H]1/C(=C\c1ccccc1)C(=O)/C2=C/c1ccccc1`, for which the growth in assay [1] is 27.9%; in assay [2] it was 10.9%; in assay [3], 26.4%; in [4], 47.1%; in assay [5], 16.6%; in [6], 36.8%. The growth in assay [7] is 43.9%; in assay [8] it was 26.6%; in assay [9], 19.7%; in [10] it was 70.9%; in assay [11], 60.7%; in assay [12] it was 69.4%. In addition, the growth in assay [13] was 36.8%; in assay [14], 55.4%; in assay [15] it was 74.9%; in assay [16] it was 42%; in assay [17], 41.3%; in assay [18] it was 71.7%. Also, the growth in assay [19] is 16.1%; in assay [20], 14.9%.
